The nature of assay [1]: optical density shifts of acrAB sulA E. coli – strain DRC41, OD650, 48 h, E. coli filamentation inducer project, primary screen (AID 1152).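 Further: E. coli MC1000 strain DRC41 lacking acrAB efflux pump and sulA.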 Conditions: higher = more signal, called active from +8 up or from −8 down.
Assay [2] is described as follows: probe aLefty1 binding on compound microarray – biochemical, small-molecule microarray, 635/667 nm fluorescence, primary screen (AID 1153).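 Further: score merges spot fluorescence with signal-to-noise ratio from the scanned slide images.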 Conditions: higher = more signal.
Assay [3] can be described thus: plasmodial surface anion channel blockers, osmotic lysis – cell-based, P. falciparum Indochina, OD700, 1 h, primary screen (AID 1154). To be noted: P. falciparum Indochina infected RBC osmotic lysis, higher = more signal, called active from +8 up or from −8 down.
Assay [4] can be described thus: plasmodial surface anion channel blockers, osmotic lysis – cell-based, P. falciparum Indochina, OD700, 2 h, primary screen (AID 1155).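 Further: lysis reports solute entry through the parasite surface anion channel PSAC.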 To be noted: P. falciparum Indochina infected erythrocytes, higher = more signal, called active from +8 up or from −8 down.
Assay [5] is described as follows: changes in parasitized red cell lysis, either direction – P. falciparum Indochina, OD700, 3 h, PSAC antagonist project, primary screen (AID 1156). Conditions: P. falciparum-infected erythrocytes, osmotic lysis, higher = more signal, called active from +8 up or from −8 down.
The nature of assay [6]: plasmodial surface anion channel blockers, osmotic lysis – cell-based, P. falciparum Indochina, OD700, 18 h, primary screen (AID 1157). Conditions: P. falciparum Indochina infected erythrocytes, osmotic lysis OD700, 18 h; higher = more signal, called active from +8 up or from −8 down.
Assay [7] in a line: S6 kinase pathway phospho-S6 level changes – cell-based, A549, cytoblot, luminescence, serum-stimulated, primary screen (AID 1158).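 Further: serum-stimulated A549 lung adenocarcinoma cells; signal is phosphorylated S6 detected by cytoblot immunostaining with HRP secondary.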 To be noted: 5 h, higher = more signal.
In assay [8] the target is NADPH oxidase 2 (Homo sapiens) (UniProt P04839). Put plainly: compounds shifting NOX2 Amplex Red fluorescence – cell-based, HEK293-NOX2, PMA-stimulated, NOX inhibitor project, primary screen (AID 1159). Further: test concentration not given here. Conditions: 45 min, higher = more signal, called active from +8 up or from −8 down.
For assay [9], the target named is NADPH oxidase 4 (Homo sapiens) (UniProt Q9NPH5). Put plainly: compounds shifting NOX4 Amplex Red fluorescence – cell-based, HEK293-NOX4, tetracycline-induced, NOX inhibitor project, primary screen (AID 1160). Conditions: HEK293-NOX4, Amplex Red H2O2 fluorescence, 45 min; higher = more signal, called active from +8 up or from −8 down.
Assay [10] concerns the target NADPH oxidase 5 (Homo sapiens) (UniProt Q96PH1). In words: compounds shifting NOX5 Amplex Red fluorescence – cell-based, HEK293-NOX5, NOX inhibitor project, primary screen (AID 1161). Conditions: HEK293-NOX5, ionomycin, 45 min, higher = more signal.
A short description of assay [11]: compound effects on lung adenocarcinoma cell viability – A549, calcein-AM fluorescence, 48 h, basal, profiling panel (AID 1162). Further: test concentration not given here. To be noted: higher = more signal.
The nature of assay [12]: compound effects on differentiated 3T3-L1 adipocyte viability – cell-based, 3T3-L1 adipocytes, calcein-AM fluorescence, 48 h, basal, profiling panel (AID 1163). Further: test concentration not given here. To be noted: 3T3-L1 adipocytes viability, higher = more signal.
Assay [13] is described as follows: compound effects on hepatocellular carcinoma cell viability – HepG2, calcein-AM fluorescence, 48 h, basal, profiling panel (AID 1164). Further: test concentration not given here. To be noted: higher = more signal.
The nature of assay [14]: compound effects on multiple myeloma cell viability – MM1S, calcein-AM fluorescence, 48 h, basal, profiling panel (AID 1165). Further: test concentration not given here. Conditions: higher = more signal.
Assay [15] is described as follows: calcein-AM signal in unstimulated myeloma cells – cell-based, calcein-AM fluorescence, 48 h, PK04 Diversity Set, profiling panel (AID 1166).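 Further: cells grown under basal conditions without added stimulus; test concentration not given here.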 To be noted: RPMI8226 myeloma viability, higher = more signal.
A short description of assay [16]: JC-1 mitochondrial signal, unstimulated HepG2 cells – cell-based, JC-1 fluorescence, 24 h, 100 nL compound, profiling panel (AID 1167). Further: test concentration not given here. To be noted: HepG2 mitochondrial potential, higher = more signal.
A short description of assay [17]: JC-1 mitochondrial signal, unstimulated adipocytes – cell-based, JC-1 fluorescence, 3T3-L1 adipocytes, 24 h, 100 nL compound, profiling panel (AID 1168). Further: test concentration not given here. Conditions: JC-1 mitochondrial fluorescence, higher = more signal, called active from +8 up or from −8 down.
The nature of assay [18]: JC-1 mitochondrial signal, unstimulated myeloma cells – cell-based, JC-1 fluorescence, RPMI8226, 24 h, 100 nL compound, profiling panel (AID 1169). Further: test concentration not given here. To be noted: JC-1 mitochondrial potential fluorescence, higher = more signal.
A short description of assay [19]: JC-1 mitochondrial signal, unstimulated MM1S myeloma – cell-based, JC-1 fluorescence, 24 h, 100 nL compound, profiling panel (AID 1170). Further: test concentration not given here. Conditions: MM1S mitochondrial potential, higher = more signal.
Assay [20] in a line: resazurin metabolic signal in A549 cells – cell-based, resazurin fluorescence, 24 h, PK04 Diversity Set, profiling panel (AID 1171). Further: test concentration not given here. To be noted: A549 viability, higher = more signal, called active from +8 up or from −8 down.

The source made the active and inactive calls.

Chain of NADPH oxidase 4 (Homo sapiens) (Q9NPH5 whole entry, looked up): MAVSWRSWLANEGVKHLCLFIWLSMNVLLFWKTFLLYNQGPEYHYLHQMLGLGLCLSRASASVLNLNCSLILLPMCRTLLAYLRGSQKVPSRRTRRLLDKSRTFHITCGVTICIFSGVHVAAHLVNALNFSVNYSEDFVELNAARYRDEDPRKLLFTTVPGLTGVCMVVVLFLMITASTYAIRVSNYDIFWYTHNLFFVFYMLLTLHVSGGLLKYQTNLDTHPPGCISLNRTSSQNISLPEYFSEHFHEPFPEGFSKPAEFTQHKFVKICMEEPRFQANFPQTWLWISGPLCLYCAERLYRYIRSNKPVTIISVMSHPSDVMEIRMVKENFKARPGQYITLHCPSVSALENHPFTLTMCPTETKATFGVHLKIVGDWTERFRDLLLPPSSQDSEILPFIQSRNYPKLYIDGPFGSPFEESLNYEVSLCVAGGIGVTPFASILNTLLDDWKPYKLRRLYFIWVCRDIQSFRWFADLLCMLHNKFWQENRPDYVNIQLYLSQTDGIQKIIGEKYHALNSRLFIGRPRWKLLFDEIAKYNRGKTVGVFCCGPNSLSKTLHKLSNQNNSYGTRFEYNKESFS
Chain of NADPH oxidase 2 (Homo sapiens) (P04839 whole entry, looked up): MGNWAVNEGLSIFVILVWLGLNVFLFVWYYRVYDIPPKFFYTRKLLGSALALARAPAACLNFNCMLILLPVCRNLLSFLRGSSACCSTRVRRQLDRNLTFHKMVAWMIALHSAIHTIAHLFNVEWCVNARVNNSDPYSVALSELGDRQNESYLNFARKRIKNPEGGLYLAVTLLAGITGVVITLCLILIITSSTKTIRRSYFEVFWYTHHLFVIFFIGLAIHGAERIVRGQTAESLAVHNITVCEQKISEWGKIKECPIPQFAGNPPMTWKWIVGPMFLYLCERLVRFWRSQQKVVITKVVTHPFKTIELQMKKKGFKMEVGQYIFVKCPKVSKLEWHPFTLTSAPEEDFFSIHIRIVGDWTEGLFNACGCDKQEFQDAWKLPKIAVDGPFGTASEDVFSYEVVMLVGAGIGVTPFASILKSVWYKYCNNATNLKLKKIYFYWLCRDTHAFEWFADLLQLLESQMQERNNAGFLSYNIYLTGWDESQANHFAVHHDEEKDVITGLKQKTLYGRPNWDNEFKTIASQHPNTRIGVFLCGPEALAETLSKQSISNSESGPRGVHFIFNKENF
Chain of NADPH oxidase 5 (Homo sapiens) (Q96PH1 whole entry, looked up): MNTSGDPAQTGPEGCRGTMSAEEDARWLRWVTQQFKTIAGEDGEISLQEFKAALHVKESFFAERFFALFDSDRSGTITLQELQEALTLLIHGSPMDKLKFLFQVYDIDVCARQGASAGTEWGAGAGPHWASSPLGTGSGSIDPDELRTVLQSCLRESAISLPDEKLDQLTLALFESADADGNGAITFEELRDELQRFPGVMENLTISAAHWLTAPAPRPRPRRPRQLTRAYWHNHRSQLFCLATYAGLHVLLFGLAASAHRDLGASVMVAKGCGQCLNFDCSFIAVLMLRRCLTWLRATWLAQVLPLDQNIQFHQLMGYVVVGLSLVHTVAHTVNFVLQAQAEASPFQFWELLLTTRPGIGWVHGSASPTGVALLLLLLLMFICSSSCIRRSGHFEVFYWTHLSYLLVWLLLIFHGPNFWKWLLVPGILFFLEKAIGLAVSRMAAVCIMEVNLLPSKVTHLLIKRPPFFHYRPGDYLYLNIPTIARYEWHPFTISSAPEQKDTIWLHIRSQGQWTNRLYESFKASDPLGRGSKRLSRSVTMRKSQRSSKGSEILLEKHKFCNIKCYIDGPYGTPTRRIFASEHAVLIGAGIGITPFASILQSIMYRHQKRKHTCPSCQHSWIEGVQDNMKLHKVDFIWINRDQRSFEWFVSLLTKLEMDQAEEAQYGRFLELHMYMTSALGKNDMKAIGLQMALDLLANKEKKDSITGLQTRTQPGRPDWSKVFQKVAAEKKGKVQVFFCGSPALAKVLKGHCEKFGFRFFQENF

With `CN1C(=O)C2C=CC(C(O)c3ccc(Br)cc3)N(N(c3ccccc3)c3ccccc3)C2C1=O` (stereo not given), the z-score in assay [1] is -1.19 (inactive); in assay [3], 15.4 (active); in assay [4], 3.08 (inactive); in [5] it was 0.948 (inactive); in [6], 1.76 (inactive); in assay [7], -0.0423. Moreover, the z-score is 1.2 (inactive) in [8]; 0.184 (inactive) in [9]; 0.24 in assay [10]; 1.78 in assay [11]; -0.658 in [12]; 1.37 in assay [13]. For the same molecule, the z-score in [14] is 0.0222; in [15], -0.574; in assay [16], 0.232; in [17], -1.07 (inactive); in [18], 0.343; in assay [19], -0.654. Besides, in assay [20], the z-score is -0.335 (inactive). Further, the composite z-score in [2] came out at 0.446.

Turning to `CN1C(=O)C2C(C1=O)C1C=C(CCCO)C2C(c2ccc(CN3CCCC3)cc2)N1C` (stereo not given), the z-score in [1] was -0.204 (inactive); in [3], 1.51 (inactive); in [4], 0.621 (inactive); in assay [5], 0.914 (inactive); in assay [6] it was 0.378 (inactive); in [7] it was 0.318. Also, the z-score in assay [8] was -2.14 (inactive); in assay [9], -1.25 (inactive); in assay [10], -0.91; in [11] it was -0.259; in assay [12], 0.617; in [13] it was -0.94. The z-score in [14] is 0.312; in assay [15], -1.55; in assay [16] it was 0.48; in [17], -0.319 (inactive); in assay [18], -0.667; in [19] it was 0.287. In [20], the z-score is -1.1 (inactive). The same molecule showed a composite z-score in [2] of 0.0811.

As to `COC(=O)[C@@H]1CCCN1C(=O)[C@@H](C)CO`, the z-score in [1] was -0.926 (inactive); in assay [3], 0.34 (inactive); in assay [4], -0.603 (inactive); in assay [5], 0.864 (inactive); in assay [6], -1.69 (inactive); in assay [7], 1.4. Further, the z-score in assay [8] is -0.366 (inactive); in [9] it was -0.739 (inactive); in assay [10] it was -1.15; in assay [11], 0.0364; in assay [12] it was 0.512; in assay [13], -0.52. The z-score in assay [14] was -2.77; in [15], -0.57; in [16], -0.952; in assay [17], 0.514 (inactive); in assay [18], -0.157; in [19] it was -1.32. Also, in assay [20], the z-score was -1.14 (inactive). This molecule also showed a composite z-score in assay [2] of -0.147.

As to `CCOC(=O)C1=CC[C@H]2C(=O)N(CC)C(=O)[C@@H]12`, the z-score in assay [1] is -0.457 (inactive); in assay [3], 1.09 (inactive); in assay [4], 1.21 (inactive); in assay [5] it was 0.253 (inactive); in assay [6] it was 0.804 (inactive); in [7], -0.45. The z-score in [8] was -0.0988 (inactive); in assay [9] it was 0.484 (inactive); in [10], 0.829; in assay [11] it was -0.148; in assay [12], 0.0888; in assay [13], -0.622. The z-score in assay [14] was -0.0999; in assay [15], 0.0317; in [16] it was -0.342; in assay [17], -0.362 (inactive); in assay [18] it was 0.0877; in [19], -0.517. Further, the z-score in assay [20] was 1.17 (inactive). In assay [2], this molecule registered a composite z-score of -0.0412.

For the molecule `[N-]=[N+]=NCc1ccccc1C[C@]1(C(=O)NCc2ccccc2)N=C(c2ccc(OCCCO)cc2)O[C@H]1c1ccccc1N=[N+]=[N-]`, the z-score is 0.0901 (inactive) in assay [1]; 30.6 (active) in assay [3]; 30.6 (active) in assay [4]; 2.72 (inactive) in [5]; 3.32 (inactive) in [6]; -0.275 in assay [7]. In addition, the z-score in assay [8] was -0.349 (inactive); in [9] it was -0.15 (inactive); in assay [10], -1.66; in assay [11], -0.71; in assay [12] it was 0.0331; in [13] it was -1.03. Also, the z-score in [14] was -2.98; in assay [15], -4.24; in assay [16], 0.504; in assay [17], -0.249 (inactive); in assay [18], -1.17; in assay [19], -1.5. In addition, the z-score in assay [20] was -0.883 (inactive). This molecule returned a composite z-score in assay [2] of -0.7.

Take `CC(CCC(=O)OC[C@H]1O[C@H](C#Cc2ccccc2)C=C[C@@H]1Oc1ccc(C)cc1)=NOC[C@@H](O)[C@H]1O[C@@H]2OC(C)(C)O[C@@H]2[C@H]1O`: the z-score in assay [1] was 0.715 (inactive); in assay [3] it was 14.2 (active); in assay [4], 1.9 (inactive); in assay [5], 0.0766 (inactive); in assay [6] it was 1.05 (inactive); in [7], 0.078. The z-score is -1.55 (inactive) in [8]; -0.00198 (inactive) in assay [9]; -1.2 in assay [10]; 0.0105 in assay [11]; -0.0958 in assay [12]; 0.0263 in [13]. Also, the z-score in assay [14] was -0.567; in assay [15], -1.53; in [16], -0.791; in [17], -0.649 (inactive); in assay [18], -0.0641; in [19], -1.26. The z-score in assay [20] was -0.042 (inactive). The same molecule returned a composite z-score in assay [2] of -0.193.

Take `COC(=O)C1(C)C=C2C(=C(c3ccccc3)C(=O)C2C)CN1` (stereo not given): the z-score in assay [1] is -1.47 (inactive); in assay [3], 0.585 (inactive); in assay [4], 0.196 (inactive); in assay [5] it was 0.745 (inactive); in [6], 0.543 (inactive); in assay [7], -0.387. Also, the z-score in assay [8] is 0.512 (inactive); in assay [9] it was -2.49 (inactive); in assay [10], -2.34; in assay [11], -1.3; in assay [12], -0.492; in assay [13], -1.26. Besides, the z-score in assay [14] was -0.671; in [15], -1.49; in assay [16], -1.68; in assay [17], -2.71 (inactive); in [18] it was 0.2; in [19] it was -0.933. In addition, in assay [20], the z-score is -0.72 (inactive). Moreover, in [2], the composite z-score was 0.22.

Take `CO[C@H]([C@@H](C)[C@H](OC)c1ccccc1)[C@H](C)[C@@H](OC)[C@H](C)C(C)=O`: the z-score in [1] was -0.558 (inactive); in assay [3] it was 0.815 (inactive); in [4], 0.196 (inactive); in assay [5], -0.181 (inactive); in [6] it was 0.269 (inactive); in assay [7], -0.2. In addition, the z-score in assay [8] is -0.0369 (inactive); in assay [9], 0.0305 (inactive); in [10] it was 0.447; in assay [11] it was 1.29; in assay [12], -0.305; in [13], 0.278. Besides, the z-score in [14] is 0.48; in assay [15] it was -0.345; in [16] it was 0.0892; in assay [17] it was 1.16 (inactive); in [18], -0.141; in assay [19] it was 0.692. For the same molecule, the z-score in assay [20] is -0.0733 (inactive). In [2], this molecule yielded a composite z-score of -0.288.

Take `C/C=C\[C@@H](NCc1ccccc1Br)[C@@H](O)Cc1ccccc1`: the z-score in [1] is -1.43 (inactive); in [3], -0.222 (inactive); in assay [4] it was -1.35 (inactive); in [5] it was 0.0141 (inactive); in assay [6] it was -2.52 (inactive); in [7], 0.365. In addition, the z-score in assay [8] was -0.239 (inactive); in [9] it was -1.49 (inactive); in assay [10], -2.69; in [11], -1.17; in assay [12], 1.43; in assay [13], -1.44. Also, the z-score is -1.53 in [14]; -3.29 in [15]; -1.34 in assay [16]; 0.0182 (inactive) in assay [17]; -0.926 in assay [18]; -0.0951 in [19]. Further, in assay [20], the z-score was -0.29 (inactive). In addition, the composite z-score in assay [2] was 0.0927.
